# According to PubChem BioAssay (Tox21):
# Unmarked numbers belong to inactive results. Where a call stands in place of a potency, no number is given. Activity calls are given as the source filed them. Unless noted, calls follow the shape of the dose curve; as a rule, active = well fitted curve in the direction sought with a large enough effect in the repeat runs; inconclusive = weak or mixed curves; inactive = no such curve, though single readings can be large; an effect the other way counts as inactive or inconclusive. Non-standard residues stand in square brackets, D forms with d. Residues, ends and D or L forms follow the SMILES beside them. pGlu = O=C1CC[C@@H](C(=O)O)N1
# What was measured:
# [1] = qHTS assay to identify small molecule antagonists of the thyroid receptor (TR) signaling pathway (AID 743065); also: nearly all actives have a fitted effect of over 55% in size; also: potency is read from the fitted curve at half-maximal effect
# Summary of the method: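 Antagonism measured as loss of luciferase signal in GH3 cells stably carrying a TRE-luciferase reporter, co-treated with compound and T3 (1 nM final) for 23.5 h at 37 C. Viability was read in the same well by CellTiter-Fluor.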
# [2] = tested on: thyroid hormone receptor (rat, GH3 cells); assay: qHTS assay to identify small molecule agonists of the thyroid receptor (TR) signaling pathway (AID 743066; calls by dose curve)
# [3] = target: Estrogen receptor (Homo sapiens) (UniProt P03372); assay: qHTS assay to identify small molecule antagonists of the estrogen receptor alpha (ER-alpha) signaling pathway (AID 743069; active = well fitted curve in the direction sought with a large enough effect in the signal ratio in the repeat runs, not every such curve was filed as active; inconclusive = weak or mixed curves, or effect the other way; inactive = no such curve, though single readings can be large or run the other way; the % refers to the signal ratio)
# Sequence of Estrogen receptor (Homo sapiens) (P03372 whole entry, looked up): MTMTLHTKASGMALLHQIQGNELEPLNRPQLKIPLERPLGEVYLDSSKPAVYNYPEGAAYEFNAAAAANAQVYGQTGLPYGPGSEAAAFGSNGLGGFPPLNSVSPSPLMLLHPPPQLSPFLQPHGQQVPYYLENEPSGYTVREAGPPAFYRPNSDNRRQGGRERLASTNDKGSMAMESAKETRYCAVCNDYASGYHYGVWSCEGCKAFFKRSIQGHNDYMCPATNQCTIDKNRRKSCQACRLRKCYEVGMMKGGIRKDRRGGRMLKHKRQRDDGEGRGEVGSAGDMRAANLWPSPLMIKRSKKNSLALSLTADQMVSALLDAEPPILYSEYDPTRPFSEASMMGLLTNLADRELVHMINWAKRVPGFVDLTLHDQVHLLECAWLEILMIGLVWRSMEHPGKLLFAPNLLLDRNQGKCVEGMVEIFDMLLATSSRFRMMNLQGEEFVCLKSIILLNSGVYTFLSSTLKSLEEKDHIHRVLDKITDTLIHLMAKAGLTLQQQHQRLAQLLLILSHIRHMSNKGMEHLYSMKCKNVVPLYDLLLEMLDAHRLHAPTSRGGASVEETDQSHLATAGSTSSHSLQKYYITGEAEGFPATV
# Summary of the method: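 Compound effects are measured against 17beta-estradiol stimulation in HEK293 cells with a UAS-controlled beta-lactamase reporter for ER-alpha. Exposure lasts 18 hr at 37C; LiveBLAzer B/G FRET substrate follows for 2 hr at room temperature.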
# [4] = qHTS assay to identify small molecule antagonists of the estrogen receptor alpha (ER-alpha) signaling pathway - cell viability counter screen (AID 743074; calls by dose curve;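 also: HEK293 cells carrying ER-alpha-UAS-bla reporter stimulated with 17beta-estradiol; nearly all actives have a fitted effect of over 45% in size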)
# [5] = target: Estrogen receptor (Homo sapiens) (UniProt P03372); assay: qHTS assay to identify small molecule agonists of the estrogen receptor alpha (ER-alpha) signaling pathway (AID 743075; calls by dose curve; also: potency is read from the fitted curve at half-maximal effect)
# [6] = target: Estrogen receptor (Homo sapiens) (UniProt P03372); assay: qHTS assay to identify small molecule agonists of the estrogen receptor alpha (ER-alpha) signaling pathway using the BG1 cell line (AID 743079); settings: BG1Luc4E2 cells, ERE-luciferase agonist, 22 h; activation: at 70.3 µM (top of the series); also: nearly all actives have a fitted effect of over 20% in size; also: potency is read from the fitted curve at half-maximal effect
# [7] = qHTS assay to identify small molecule antagonists of the estrogen receptor alpha (ER-alpha) signaling pathway using the BG1 cell line (AID 743080; calls by dose curve;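 also: BG1 cells stimulated with 17beta-estradiol alongside compound; nearly all actives have a fitted effect of over 25% in size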; also: potency is read from the fitted curve at half-maximal effect)
# Summary of the method: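 BG1Luc4E2, endogenous ER-alpha, 4xERE-luc; 5 d charcoal-stripped FBS, phenol red free; 24 h plating; cpd + 17beta-estradiol 21.5 h, 37 C/5% CO2; CellTiter-Fluor viability 30 min, then ONE-Glo luciferase 30 min RT.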
# Aromatase (Homo sapiens) = Aromatase (Homo sapiens) (UniProt P11511); assay: qHTS assay to identify aromatase inhibitors (AID 743083); also: nearly all actives have a fitted effect of over 55% in size
# Sequence of Aromatase (Homo sapiens) (P11511 whole entry, looked up): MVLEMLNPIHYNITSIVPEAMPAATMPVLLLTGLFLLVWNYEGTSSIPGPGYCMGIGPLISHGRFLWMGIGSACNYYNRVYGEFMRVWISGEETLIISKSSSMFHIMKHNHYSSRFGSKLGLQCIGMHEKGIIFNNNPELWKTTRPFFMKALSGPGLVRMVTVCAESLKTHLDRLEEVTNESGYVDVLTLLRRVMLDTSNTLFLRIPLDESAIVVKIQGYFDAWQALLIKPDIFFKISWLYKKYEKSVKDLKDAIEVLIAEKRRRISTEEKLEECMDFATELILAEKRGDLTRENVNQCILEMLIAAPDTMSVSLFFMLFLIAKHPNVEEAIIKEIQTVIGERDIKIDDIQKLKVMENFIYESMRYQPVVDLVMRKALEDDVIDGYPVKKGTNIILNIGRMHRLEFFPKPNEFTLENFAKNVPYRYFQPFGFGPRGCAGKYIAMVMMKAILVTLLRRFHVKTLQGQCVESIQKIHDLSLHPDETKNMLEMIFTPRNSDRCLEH
# [8] = qHTS assay to identify aromatase inhibitors - cell viability counter screen (AID 743084);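 also: cells stimulated with testosterone during compound exposure; nearly all actives have a fitted effect of over 55% in size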
# [9] = target: Aryl hydrocarbon receptor (Homo sapiens) (UniProt P35869); assay: qHTS assay to identify small molecule that activate the aryl hydrocarbon receptor (AhR) signaling pathway (AID 743085);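 also: HG2L7.5c1 human HepG2 liver cells with stably integrated DRE-driven firefly reporter; nearly all actives have a fitted effect of over 15% in size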
# Sequence of Aryl hydrocarbon receptor (Homo sapiens) (P35869 whole entry, looked up): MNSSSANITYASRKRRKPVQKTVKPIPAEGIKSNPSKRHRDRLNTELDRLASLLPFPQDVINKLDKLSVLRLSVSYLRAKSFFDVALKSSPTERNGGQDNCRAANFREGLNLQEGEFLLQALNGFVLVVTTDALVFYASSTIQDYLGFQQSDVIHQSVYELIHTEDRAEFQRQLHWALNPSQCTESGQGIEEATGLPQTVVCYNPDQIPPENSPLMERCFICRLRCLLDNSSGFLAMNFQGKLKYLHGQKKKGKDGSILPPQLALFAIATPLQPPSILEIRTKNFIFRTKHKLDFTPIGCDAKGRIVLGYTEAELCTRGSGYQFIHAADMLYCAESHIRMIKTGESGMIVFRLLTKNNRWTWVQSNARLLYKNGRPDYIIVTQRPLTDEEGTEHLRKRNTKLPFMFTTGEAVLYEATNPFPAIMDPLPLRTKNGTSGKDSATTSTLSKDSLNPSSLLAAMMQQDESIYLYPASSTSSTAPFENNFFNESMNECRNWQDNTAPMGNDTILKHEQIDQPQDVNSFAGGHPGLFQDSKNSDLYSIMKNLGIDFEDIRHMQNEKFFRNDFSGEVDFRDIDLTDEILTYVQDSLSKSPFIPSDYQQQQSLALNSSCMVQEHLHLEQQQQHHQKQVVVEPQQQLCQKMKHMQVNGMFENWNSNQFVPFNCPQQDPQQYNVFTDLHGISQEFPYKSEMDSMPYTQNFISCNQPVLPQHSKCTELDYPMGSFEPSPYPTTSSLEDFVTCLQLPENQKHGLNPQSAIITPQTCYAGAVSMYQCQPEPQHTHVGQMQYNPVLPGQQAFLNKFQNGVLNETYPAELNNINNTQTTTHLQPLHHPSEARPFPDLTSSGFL
# Summary of the method: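 Stably transfected human liver carcinoma cells (HG2L7.5c1; 20 DRE-firefly luciferase) were incubated 5 h, dosed, and kept 24 h at 37C. Agonism was scored from increased luciferase luminescence.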
# [10] = qHTS assay to identify small molecule that activate the aryl hydrocarbon receptor (AhR) signaling pathway - cell viability counter screen (AID 743086);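 also: HepG2 liver cells carrying the AhR DRE luciferase reporter; nearly all actives have a fitted effect of over 45% in size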
# Summary of the method: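 Cytotoxicity counter screen: CellTiter-Fluor signal (30 min, 37 C) in 4000 HepG2 cells/well carrying the DRE-luciferase reporter, following 24 h compound exposure at 37 C.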
# [11] = target: Peroxisome proliferator-activated receptor gamma (Homo sapiens) (UniProt P37231); assay: qHTS assay to identify small molecule agonists of the peroxisome proliferator-activated receptor gamma (PPARg) signaling pathway (AID 743094; active = well fitted activation curve with a large enough effect in the signal ratio in the repeat runs, not every such curve was filed as active; inconclusive = weak or mixed curves, or effect the other way; inactive = no such curve, though single readings can be large or run the other way; the % refers to the signal ratio)
# Sequence of Peroxisome proliferator-activated receptor gamma (Homo sapiens) (P37231 whole entry, looked up): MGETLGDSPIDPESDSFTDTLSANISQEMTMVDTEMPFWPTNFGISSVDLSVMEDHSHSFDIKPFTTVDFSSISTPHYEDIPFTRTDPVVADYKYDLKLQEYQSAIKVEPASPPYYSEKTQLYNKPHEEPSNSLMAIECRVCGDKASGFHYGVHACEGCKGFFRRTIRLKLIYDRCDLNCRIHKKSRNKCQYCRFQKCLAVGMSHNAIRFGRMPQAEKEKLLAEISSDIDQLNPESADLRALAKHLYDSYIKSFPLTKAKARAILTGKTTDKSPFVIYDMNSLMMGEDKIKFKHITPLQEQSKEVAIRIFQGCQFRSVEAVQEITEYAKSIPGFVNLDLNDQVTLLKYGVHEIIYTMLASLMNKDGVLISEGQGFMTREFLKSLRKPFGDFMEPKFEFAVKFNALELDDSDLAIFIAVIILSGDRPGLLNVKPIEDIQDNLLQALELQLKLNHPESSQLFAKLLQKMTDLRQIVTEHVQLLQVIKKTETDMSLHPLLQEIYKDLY
# Summary of the method: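 Stably transfected HEK293H cells (GeneBLAzer PPARg UAS-bla) were incubated with test substances for 17 h at 37C after a 5 h pre-incubation; beta-lactamase activity was then detected by FRET substrate fluorescence.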
# [12] = qHTS assay to identify small molecule phospholipidosis (PLD) inducers (AID 1259344; active = well fitted curve in the direction sought with a large enough effect; inconclusive = small, poorly fitted or top-dose-only effect, or another doubt; inactive = no such curve, though single readings can be large; an effect the other way counts as inactive or inconclusive)
# Summary of the method: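 Fluorescent phospholipid staining (LipidTOX Red) measured by automated microscopy in fixed HepG2 cells after 24 h treatment; nuclei counterstained with Hoechst 33342; amiodarone as reference inducer.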
# [13] = target: Nuclear receptor subfamily 1 group I member 2 (Rattus norvegicus) (UniProt Q9R1A7); assay: Rat pregnane X receptor (rPXR) activation by small molecules, qHTS assay (AID 1346983); settings: rPXR luciferase reporter cells, One-Glo luminescence, 24 h; max activation: stronger effect = higher value; also: nearly all actives have a fitted effect of over 20% in size
# Sequence of Nuclear receptor subfamily 1 group I member 2 (Rattus norvegicus) (Q9R1A7 whole entry, looked up): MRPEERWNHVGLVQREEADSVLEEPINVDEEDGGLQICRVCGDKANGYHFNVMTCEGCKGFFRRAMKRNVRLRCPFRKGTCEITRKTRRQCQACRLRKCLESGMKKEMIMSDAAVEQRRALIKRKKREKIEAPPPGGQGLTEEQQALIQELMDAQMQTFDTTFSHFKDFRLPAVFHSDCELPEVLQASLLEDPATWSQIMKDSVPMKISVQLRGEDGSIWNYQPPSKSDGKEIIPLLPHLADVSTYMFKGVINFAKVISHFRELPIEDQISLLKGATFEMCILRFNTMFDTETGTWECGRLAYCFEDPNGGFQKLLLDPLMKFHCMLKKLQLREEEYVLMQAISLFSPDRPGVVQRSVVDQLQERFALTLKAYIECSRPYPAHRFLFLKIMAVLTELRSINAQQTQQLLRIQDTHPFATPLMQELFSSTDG
# Summary of the method: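 Luminescent readout (One-Glo luciferase, 30 min room temperature) followed 24 hr compound treatment at 37 C of rPXR cells plated 2,000 per well and preincubated 5hr; qHTS format with compounds delivered in DMSO.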
# [14] = target: Nuclear receptor subfamily 1 group I member 2 (Homo sapiens) (UniProt O75469); assay: CYP3A4 induction through human pregnane X receptor (PXR) by small molecules, qHTS assay (AID 1346984); also: nearly all actives have a fitted effect of over 40% in size
# Summary of the method: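 DPX-2 reporter cells; 24h cpd, 37C; Luciferin-IPA 3uM final x3h; One-Glo 30 min RT; lumi read.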
# [15] = target: Nuclear receptor subfamily 1 group I member 2 (Homo sapiens) (UniProt O75469); assay: Human pregnane X receptor (PXR) activation by small molecules, qHTS assay (AID 1346985); also: nearly all actives have a fitted effect of over 40% in size; also: potency is read from the fitted curve at half-maximal effect
# Summary of the method: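 DPX-2 cells (HepG2 co-transfected with a PXR response element and a CYP3A4-promoter luciferase construct) were seeded at 2,000 per well, rested 5 hr at 37C, then exposed to DMSO-dissolved compounds for 24 hr. Activation was read as luciferase luminescence.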
# [16] = qHTS assay to identify small molecule antagonists of the estrogen receptor alpha (ER-alpha) signaling pathway using the BG1 cell line - cell viability counter screen (AID 743081);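 also: compound given together with 17beta-estradiol as the ER stimulus; nearly all actives have a fitted effect of over 45% in size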
# [17] = qHTS assay to identify small molecule antagonists of the thyroid receptor (TR) signaling pathway - cell viability counter screen (AID 743064); also: nearly all actives have a fitted effect of over 50% in size
# Summary of the method: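 CellTiter-Fluor readout, 30 min at 37 °C/5% CO2, following 23.5 h incubation of GH3.TRE-Luc cells with test compound and 1 nM T3 (final).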
SMILES,Potency [1],Potency [2],Potency [3],Potency [4],Potency [5],Potency [6],Potency [7],Potency (Aromatase (Homo sapiens)),Potency [8],Potency [9],Potency [10],Potency [11],Potency [12],max activation [13] [%],Potency [14],Potency [15],Potency [16],Potency [17]
CCCOc1cc(N)ccc1C(=O)OCCN(CC)CC,inactive,inactive,inactive,inactive,inactive,inactive,inactive,inactive,inactive,inactive,inactive,inactive,inactive,2.87,inactive,inactive,,
CN[C@@H]1[C@H](O[C@H]2[C@H](O[C@H]3[C@H](O)[C@@H](O)[C@H](N=C(N)N)[C@@H](O)[C@@H]3N=C(N)N)O[C@@H](C)[C@]2(O)C=O)O[C@@H](CO)[C@H](O)[C@H]1O,inactive,inactive,inactive,inactive,inactive,inactive,inactive,inactive,inactive,inactive,inactive,inactive,inactive,-1.83,inactive,inactive,inactive,
FCOC(C(F)(F)F)C(F)(F)F,,,,inactive,inactive,inactive,inactive,inactive,inactive,inactive,inactive,inactive,inactive,-0.275,inactive,inactive,inactive,inactive
CC1CS(=O)(=O)CCN1/N=C/c1ccc([N+](=O)[O-])o1 (stereo not given),inactive,inactive,inactive,inactive,inactive,inactive,inactive,inactive,inactive,inactive,,inactive,inactive,-7.04,inactive,inactive,inactive,
CS(=O)(=O)OCC(O)C(O)COS(C)(=O)=O (stereo not given),inactive,inactive,inactive,inactive,inactive,inactive,inactive,inactive,inactive,inactive,inactive,inactive,inactive,-4.2,inactive,inactive,inactive,
Cc1c(Cl)cccc1Nc1ncccc1C(=O)O,23.7 µM (active),inactive,,inactive,inactive,,,inactive,inactive,,inactive,inactive,inactive,0.0958,inactive,inactive,inactive,
CCCCC(O)c1ccccc1 (stereo not given),inactive,inactive,inactive,inactive,inactive,21.1 µM (active),inactive,inactive,inactive,inactive,inactive,inactive,inactive,-0.82,inactive,inactive,inactive,
CC[C@H](C)[C@H](NC(=O)[C@H](Cc1ccccc1)NC(=O)[C@H](C)NC(=O)[C@H](CC(=O)O)NC(=O)[C@H](CCCCN)NC(=O)[C@H](CO)NC(=O)[C@@H]1CCCN1C(=O)[C@@H]1CCC(=O)N1)C(=O)NCC(=O)N[C@@H](CC(C)C)C(=O)N[C@@H](CCSC)C(N)=O ([pGlu]PSKDAFIGLM-NH2),,,,inactive,,,,inactive,inactive,,inactive,inactive,inactive,-3.14,inactive,inactive,inactive,inactive
C=CCOc1ccc(CC(=O)O)cc1Cl,inactive,inactive,,inactive,3.79 µM [inconclusive] (active),0.266 µM (active),,inactive,inactive,,inactive,,inactive,-5.29,inactive,inactive,inactive,
COC(=O)[C@@H](N)CS,inactive,inactive,,inactive,inactive,26.6 µM (active),inactive,inactive,inactive,inactive,,inactive,inactive,0.531,inactive,inactive,inactive,
O=C(OC[C@H]1O[C@](O)(COC(=O)c2cccnc2)[C@@H](OC(=O)c2cccnc2)[C@@H]1OC(=O)c1cccnc1)c1cccnc1,inactive,inactive,inactive,inactive,inactive,inactive,inactive,inactive,inactive,inactive,,inactive,inactive,1.1,inactive,inactive,inactive,
C[C@H](CCCC(C)(C)O)[C@H]1CC[C@H]2[C@@H]3CC=C4C[C@@H](O)CC[C@]4(C)[C@H]3CC[C@]12C,,,,inactive,,,,inactive,inactive,inactive,inactive,inactive,inactive,-4.18,inactive,inactive,inactive,inactive
C=CCNC1=C2C[C@@H](C)C[C@H](OC)[C@H](O)[C@@H](C)/C=C(\C)[C@H](OC(N)=O)[C@@H](OC)/C=C\C=C(/C)C(=O)NC(=CC1=O)C2=O,0.335 µM (active),inactive,,inactive,inactive,,0.237 µM (active),inactive,,inactive,inactive,,inactive,-14.2,inactive,6.31 µM (active),,
